Results: ChEMBL document CHEMBL3988442, “University of Dundee, Small-Polar-MMV Screening Library” (2021)

How the values were obtained:
[1] = biological target: T1, Aspartate--tRNA(Asp/Asn) ligase (Mycobacterium tuberculosis (strain ATCC 25618 / H37Rv)) (UniProt P9WFW3); test: Assay for Asp RNA synthetase-1 from Mycobacterium tuberculosis; format: functional; design: scale not given: direction of the effect not stated beside the values; settings: 30 µM; also: in the data most compounds retested in dose-response had high values
T1 sequence (whole entry): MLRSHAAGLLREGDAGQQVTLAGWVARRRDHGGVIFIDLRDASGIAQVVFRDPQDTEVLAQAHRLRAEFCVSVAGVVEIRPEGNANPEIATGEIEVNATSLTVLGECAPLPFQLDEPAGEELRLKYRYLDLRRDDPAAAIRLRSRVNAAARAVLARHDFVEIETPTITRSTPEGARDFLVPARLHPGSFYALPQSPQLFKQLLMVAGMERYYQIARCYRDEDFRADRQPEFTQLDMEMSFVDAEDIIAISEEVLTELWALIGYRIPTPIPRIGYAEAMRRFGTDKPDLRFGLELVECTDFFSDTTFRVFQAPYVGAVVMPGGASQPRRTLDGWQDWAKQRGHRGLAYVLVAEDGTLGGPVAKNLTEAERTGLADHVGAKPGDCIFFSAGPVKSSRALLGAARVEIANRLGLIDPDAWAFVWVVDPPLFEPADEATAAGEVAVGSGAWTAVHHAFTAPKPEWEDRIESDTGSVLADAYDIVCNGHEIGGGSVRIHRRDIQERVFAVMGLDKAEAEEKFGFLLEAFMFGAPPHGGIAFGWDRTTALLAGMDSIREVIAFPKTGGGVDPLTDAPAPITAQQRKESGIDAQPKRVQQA

[2] = biological target: Shiga toxin 2 (Escherichia coli O157:H7) (UniProt P09385+P09386); test: E. coli 0.157:H7 Shiga Toxin SOP - stx2 screening assay; format: functional; design: scale not given: direction of the effect not stated beside the values; settings: 30 µM

Compound | Percent Effect [1] | Percent Effect [2]
CC(C)NC(=O)N1CCC2(CC(C(=O)NCc3cccnc3)=NO2)C1 (configuration not stated) | 2.53% | -11.6%
N#Cc1ccc(CN2CCN(C(=O)c3cc(C4CC4)[nH]n3)CC2)cc1 | -2.71% | -17.1%
Cc1cnn(C2CCCN(C(=O)C3=NN(C)C(=O)CC3)C2)c1 (configuration not stated) | 3.95% | 3.74%
Cc1ccc(CC(=O)N2CCOC(c3nc(C(C)(C)C)n[nH]3)C2)cn1 (configuration not stated) | -0.39% | -0.658%
COc1ccc(OCC(=O)NS(=O)(=O)c2cc(F)ccc2F)cc1 | -1.01% | -20.6%
O=C(Cc1csc(-c2ccc(Cl)cc2)n1)NC(C(=O)O)c1ccccc1 (configuration not stated) | 1.86% | -21.9%
CCS(=O)(=O)N1CCc2ccc(NC(=O)Nc3cccc(SC)c3)cc21 | -4.68% | -22%
Cc1cc(CN(C)C(=O)c2ccnc(N(C)C)c2)no1 | -3.84% | -18.4%
CN(C)CC(=O)N1CCC2(CC1)CN(c1ccsc1)C(=O)CO2 | 5.4% | -4%
CN1CCC(C(=O)NCc2nncn2-c2ccccc2)CC1=O (configuration not stated) | -4.57% | 18.1%
CCCS(=O)(=O)c1ncc(CN2CCC(CO)CC2)n1CC1CCCO1 (configuration not stated) | -5.1% | -15.9%
Cc1cc(C)c(CNC(=O)N2CCN(c3cnccn3)CC2)c(=O)[nH]1 | -0.167% | 9.86%
COc1cccc2c1OCC(CNC(=O)CNC(N)=O)C2 (configuration not stated) | 4.22% | 11.9%
COCCC(=O)N1CC[C@@H]2O[C@@H](C)C[C@H]2C1 | -0.28% | -0.0436%
CN(C)C(=O)N1CCN(CCn2nc3ccccn3c2=O)CC1 | -3.02% | -19.4%
CC1CN(C(=O)CN(Cc2ccccc2Br)C2CC2)CCO1 (configuration not stated) | 2.59% | 29.2%
CCNc1cc2c(nn1)CCN(C(=O)Cc1c(C)noc1C)C2 | 0.225% | 16%
Cc1cnn(CC2CCCN2Cc2nnc(Cc3ccccc3)o2)c1 (configuration not stated) | -0.062% | 20%
CCN1CCN(C2CCN(Cc3nc4ccccc4o3)CC2)C1=O | 12.7% | 21.6%
CCc1noc(C2CCCCN2C(=O)c2nnc3ccccc3n2)n1 (configuration not stated) | 1.83% | -8.75%
COc1c(CNC2CCN(C(C)(C)C)CC2)c(C(C)C)nn1C | -0.618% | 30.9%
Cc1noc(Cl)c1CCC(=O)N1CCCCC1Cn1cccn1 (configuration not stated) | 1.35% | -6.37%
COc1c(CNCc2cnn(C)c2)c(C(C)C)nn1C | -1.63% | 6.94%

Compound | Percent Effect [1] | Percent Effect [2]
CC(=O)N1CCC2(CC1)COCCN2CCN(C)C | 0.524% | 1.75%
CC(=O)N(Cc1ncc(C)o1)C1CCN(Cc2ccncc2Cl)C1 (configuration not stated) | 2.91% | 16%
CS(=O)(=O)CC(=O)N1C[C@@H]2COC[C@]2(c2nnc(C3CC3)o2)C1 | -1.72% | -40.1%
Cc1ncc(CNC(=O)Cc2ccc(Cl)cc2)c(C2CCCN2C)n1 (configuration not stated) | 0.551% | 15.8%
COc1ccc(C2OC(COc3ccccc3Br)=NN2C(C)=O)cc1 (configuration not stated) | 0.568% | -36.2%
CS(=O)(=O)N1Cc2ccccc2C2(CCN(C(=O)c3ccno3)CC2)C1 | 1.46% | -6.76%
CC(O)CN1CCN(C(=O)c2cn(-c3ccccc3Cl)nn2)CC1 (configuration not stated) | 3.29% | -10.2%
COC(=O)c1sccc1NC(=O)C1CCCN1C(=O)c1ccco1 (configuration not stated) | -0.808% | -12.3%
Cc1csc(CNC(=O)NC2CCN(c3ncccn3)CC2)n1 | 2.39% | -1.46%
Cn1ccnc1CN1CCN(CC(O)c2ccco2)CC1 (configuration not stated) | 4.07% | 20%
Cn1cc(CN(Cc2ccccc2)CC(O)c2cccs2)cn1 (configuration not stated) | 0.353% | 9.88%
CC(=O)N1CCCC1c1csc(Nc2cnccn2)n1 (configuration not stated) | 3.49% | 29.9%
CN1CC(=O)N(c2cnn(C)c2)CC12CCN(Cc1nccn1C)C2 (configuration not stated) | -3.88% | -23.4%
COCC1Cn2nnc(-c3cnn(C)c3)c2CN1Cc1ccco1 (configuration not stated) | 0.436% | -1.07%
N#Cc1ccccc1C(=O)N1CCC2(CC(=O)NC2=O)C1 (configuration not stated) | -0.613% | -0.393%
CCOCCN1CCN(Cc2nc(C3CC3)no2)CC1CC (configuration not stated) | -4.28% | 9.42%
Cc1ccc(CNS(=O)(=O)CC2=NC(=O)n3cccc3C2=O)cc1 | 3.72% | 4.1%
CN1C(=O)C(c2cccnc2)CC12CCN(C(=O)c1cccn1C)CC2 (configuration not stated) | 0.99% | -12.3%
CCn1ccnc1CN1CCN(CC(=O)NC(=O)NC2CC2)CC1 | -2.79% | 24.4%
O=C(NC1CCCC1)[C@@H]1CN(Cc2nccs2)C[C@H]2OCC[C@H]21 | 4.4% | -7.97%
Cc1cnn(CC2CCCN2C(=O)c2cn(-c3ccccc3)nc2C)c1 (configuration not stated) | 4.47% | 14.6%
Cc1nc(CN2CCC(N(C)Cc3noc(C4CC4)n3)C2)oc1C (configuration not stated) | 1.48% | -11%
Cc1cccc(C(=O)NCc2ccnc(N(C)C)c2)n1 | -1.33% | -8.62%
